Only some compounds are listed: those with a hit (about 1.7% of all), similar ones and a draw of the others.
FGF22 binding: binders of human FGF22 protein, primary screen, FGF22 synaptogenesis inhibitor project, biophysical, thermal shift, single point; activity (Tm shift, normalised), % at 9.99 µM; recombinant FGF22 thermal shift, SYPRO orange fluorescence; percent of sucrose octasulfate shift, DMSO zero; Fibroblast growth factor 22 (Homo sapiens), Q9HCT0; 1.5% of 340,000 active;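 active = mean Tm shift, scaled 0 neutral to 100 positive control, at about 1.3% or above, every replicate too, limit read from the data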
Target sequence (Q9HCT0 whole entry, looked up): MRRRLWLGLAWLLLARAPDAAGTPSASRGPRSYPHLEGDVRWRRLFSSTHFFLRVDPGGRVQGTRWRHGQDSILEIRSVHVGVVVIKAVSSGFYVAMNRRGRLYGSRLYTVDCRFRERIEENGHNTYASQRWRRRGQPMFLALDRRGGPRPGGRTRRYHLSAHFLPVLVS
CFTR F508del cor: F508del CFTR correction, initial screen, CFBE line, single point; AID 720511, 2013; activity (quench increase), % at 7.58 µM; 0.36% of 350,000 active; CFBE cells, YFP halide quenching; stimulated with forskolin plus potentiator P3; % fluorescence drop versus neutral controls;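 active = mean added fluorescence quench of at least 8% versus neutral control, with both replicates also reaching 8%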;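 also: cells transiently co-express mutant CFTR-F508del with the halide-sensitive YFP; corrector assay measuring rescue of mutant channel to the surface after 24 h compound exposure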
Vif imaging: HIV Vif self-association inhibitors, primary screen, imaging, HEK293T, single point; AID 602346, 2012; inhibition, % at 7.49 µM; 0.35% of 340,000 active; HEK293T cells, Vif self-association by quenched fluorescence, 24 h; in the data active = inhibition above about 50%, passing the limit was not always enough
Hits are given with their value; – = inactive; · = no result given; ! = repeats disagree.

SMILES | FGF22 binding | CFTR F508del cor | Vif imaging
CC(=O)/C=C/c1ccccc1 | – | – | –
CC=Cc1ccc2n(c1=O)C[C@@H]1[C@@H](CO)[C@H](C(=O)O)[C@H]2N1S(=O)(=O)c1ccccc1F (mixture of isomers) | – | · | ·
Nc1ccc(Cl)c(Cl)c1 | – | 12 | –
COC(=O)[C@H]1[C@H](CO)[C@H]2Cn3c(ccc(-c4ccccc4F)c3=O)[C@@H]1N2CC1CCCC1 | – | · | ·
CCC1(Oc2ccccc2)C(=O)NC(=O)NC1=O | – | – | –
COC(=O)[C@@H]1[C@@H](CO)[C@@H]2Cn3c(ccc(-c4ccccc4)c3=O)[C@H]1N2CC1CCCCC1 | – | – | ·
CN1CCN(c2nc(N(C)C)oc(=O)c2C#N)CC1 | · | · | –
CCc1ccc(N2C(=O)NC(=O)/C(=C/c3cccn3CCOc3ccc(C)cc3)C2=O)cc1 | – | – | –
Cn1cccc1/C=C1\C(=O)NC(=O)N(Cc2ccccc2Cl)C1=O | 44 | – | –
O=C(Cn1ncc2c3ccccc3n(Cc3cccc(Cl)c3)c2c1=O)N1CCC2(CC1)OCCO2 | · | · | 56
O=C(Cc1ccncc1)N1CCCCN2[C@H](CO)[C@@H](c3ccc(C#CC4(O)CCCC4)cc3)[C@@H]2C1 | – | – | ·
C[C@H]1CCCC(=O)CCC/C=C/c2cc(O)cc(O)c2C(=O)O1 | – | – | –
CC1CCCN(c2ccc(C(=O)N3CCC4(CC3)OCCO4)cc2[N+](=O)[O-])C1 (stereo not given) | – | – | –
O=C(Cc1cccnc1)N1CCCCN2[C@H](C1)[C@H](c1ccc(C#CC3CCCC3)cc1)[C@@H]2CO | – | – | ·
COc1ccc(-c2ccc([C@@H]3[C@@H](CO)N4CCCCN(C(=O)Cc5ccccc5)C[C@H]34)cc2)cc1 | · | – | ·
Fc1ccc(CCNCc2ccc(Br)cc2)cc1 | 44 | – | –
Cc1ncc(C(=O)O)n1C(C)c1ccccc1 (stereo not given) | · | – | –
N#Cc1cccc(-c2ccc([C@H]3[C@H](CO)N4CCCCN(C(=O)Cc5cccnc5)C[C@@H]34)cc2)c1 | – | – | ·
O=C(Cc1ccccc1)OCC(=O)c1ccc(F)cc1 | – | – | 87
CC=Cc1ccc2n(c1=O)C[C@H]1[C@H](CO)[C@@H](C(=O)OC)[C@@H]2N1S(=O)(=O)c1ccccc1C (mixture of isomers) | – | – | ·
COC(=O)[C@H]1[C@H](CO)[C@H]2Cn3c(ccc(/C=C/c4ccccc4)c3=O)[C@@H]1N2Cc1ccccc1F | – | · | ·
CN1C(=O)C(=Cc2ccc(N3CCCCC3)o2)C(=O)N(C)C1=S | · | · | –
COC(=O)[C@@H]1[C@@H](CO)[C@@H]2Cn3c(ccc(C4=CCCC4)c3=O)[C@H]1N2S(=O)(=O)c1cn(C)cn1 | – | – | ·
COC(=O)C[C@H]1CC[C@@H]2NC[C@@H](O)COC[C@H]2O1 | – | – | ·
O=C(/C=C/C=C/c1ccccc1)CC1(O)C(=O)Nc2ccccc21 (stereo not given) | 43 | – | –
SMILES | FGF22 binding | CFTR F508del cor | Vif imaging
C[C@H]1CCC/C=C/[C@@H]2C[C@H](O)C[C@H]2[C@H](O)/C=C/C(=O)O1 | – | 16! | –
Cc1nn(Cc2ccccc2)c(C)c1C(=O)OCC(=O)Nc1cccc(S(N)(=O)=O)c1 | – | – | –
C[C@@H]1O[C@@H](O[C@@H]2C=C3CCC4C(CC[C@]5(C)[C@@H](c6ccc(=O)oc6)CC[C@]45O)[C@@]3(C)CC2)[C@H](O)[C@H](O)[C@H]1O (stereo not given in full) | – | – | –
N#Cc1c(N2CCNCC2)nc(-c2ccco2)c2c1CCCC2 | 1.9 | – | –
COC(=O)[C@H]1[C@H](CO)[C@H]2Cn3c(ccc(C4=CCCC4)c3=O)[C@@H]1N2CC1CCCCC1 | – | – | ·
COC(=O)[C@H]1[C@H](CO)[C@H]2Cn3c(ccc(C4=CCCCC4)c3=O)[C@@H]1N2C(=O)Cc1ccccn1 | – | – | ·
Cc1ccc(OC(=O)N(C)C[C@@H]2OCc3cnnn3CCCC(=O)N([C@@H](C)CO)C[C@H]2C)cc1 | – | – | ·
CCOC(=O)C1CCCN(c2ccc([N+](=O)[O-])c3nonc23)C1 (stereo not given) | – | 14 | –
N/C(=N\[N+](=O)[O-])N1CCN(C(=O)c2ccccc2)CC1 | – | – | ·
C[C@@H]1O[C@@H](O[C@@H]2C=C3CC[C@@H]4C(CC[C@]5(C)[C@@H](c6ccc(=O)oc6)CC[C@]45O)[C@@]3(C)CC2)[C@H](O)[C@H](O)[C@H]1O (stereo not given in full) | – | 24 | –
CCC(C)n1c(O)c(C=NC(C)c2ccccc2)c(=O)[nH]c1=S (stereo not given) | – | – | –
COC1C(C)OC(OC2CC(C)(O)Cc3cc4c(c(O)c32)C(=O)c2c(O)cc3c(c2C4=O)OC2OC3(C)C(O)C(N(C)C)C2O)C(OC)C1(C)OC (stereo not given) | – | 20 | –
COC(=O)C[C@@H]1CC[C@H]2NC[C@@H](O)COC[C@@H]2O1 | – | – | ·
Fc1ccc(CNCCc2c[nH]c3ccccc23)cc1 | – | – | –
CCN1[C@@H]2Cn3c(ccc(-c4ccc(OC)cc4)c3=O)[C@H]1[C@@H](C(=O)OC)[C@@H]2CO | – | · | ·
Fc1ccc(CNCCc2ccccc2F)cc1 | – | · | –
OC[C@H]1[C@@H]2c3ccccc3NC[C@@H]2N1Cc1cccnc1 | – | – | ·
COc1c(O)cc2c(c1OC)-c1ccc(OC)c(=O)cc1C(NC(C)=O)CC2 (stereo not given) | – | 8.2 | –
CCC(CC)NCc1c[nH]c2ccccc12 | 43 | – | –
O=C(NCNC(=O)NC1C(=O)NC(=O)N1CO)NC1C(=O)NC(=O)N1CO (stereo not given) | – | – | 123
Cn1cccc1/C=C1\C(=O)NC(=O)N(CCC2=CCCCC2)C1=O | – | – | –
C[C@]12CCC3C(CC[C@H]4[C@@H](O)[C@H](O)CC[C@]34C)C1CCC2=O (stereo not given in full) | 46 | – | –
CCN(CC)Cc1c[nH]c2ccccc12 | · | · | –
O=P(O)(O)CN1CCNCCN(CP(=O)(O)O)CCNCC1 | 43 | – | –
CN1CCN(c2ccc([N+](=O)[O-])c(N3CCCCC3)c2)CC1 | – | – | –
SMILES | FGF22 binding | CFTR F508del cor | Vif imaging
Cc1ccc(OC(=O)N(C)C[C@H]2OCc3cnnn3CCCC(=O)N([C@H](C)CO)C[C@H]2C)cc1 | – | – | ·
OC(c1ccccc1)(c1ccc(Cl)cc1)C1CN2CCC1CC2 (stereo not given) | – | – | –
O=C1NC(=O)C(=Cc2ccc(N3CCOCC3)o2)C(=O)N1 | – | 9.2 | –
O=C(Cc1ccccc1)OCn1nnc2ccccc2c1=O | – | – | 140
CCC(=O)N1[C@@H]2c3ccc(C4=CCCC4)c(=O)n3C[C@H]1[C@H](CO)[C@H]2C(=O)OC | – | – | ·
Cc1ccc(N)cc1Cl | – | – | –
O=C(Cc1ccccc1)N1CCCCN2[C@H](C1)[C@@H](c1ccc(C#Cc3ccccc3)cc1)[C@@H]2CO | – | – | ·
COc1ccc(C#Cc2ccc([C@@H]3[C@H]4CN(C(=O)Cc5ccncc5)CCCCN4[C@H]3CO)cc2)cc1 | – | – | ·
CCOC(=O)c1cncn1[C@@H](C)c1ccccc1 | – | 8.9 | –

Screens: PubChem BioAssay, Broad Institute
